High-throughput results deposited in PubChem by several laboratories.
The list is not random: actives were taken first. Their share in the collection is about 4.5%.
PrP 5UTR inh = inhibition of PrP 5' UTR reporter expression; cell-based PrP 5' UTR mRNA reporter, plate reader; inhibition, % (no concentration beside the values); 340,000 tested, 0.35% active; in the data active means inhibition above about 52%
PfHsp40 yeast = rescue of yeast from PfHsp40 toxicity, primary screen, S. cerevisiae, ATP luminescence. AID 504582, 2011. S. cerevisiae expressing PfHsp40, growth rescue. 340,000 tested, 0.68% active. growth rescue, % at 12.5 µM; in the data active means growth rescue above about 28%, passing the limit was not always enough;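 further: yeast W303a lacking pdr1 and pdr3 grown in galactose medium; growth measured after three days at 30 °C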
PrPC TRFRET = inhibitors of human cell surface prion protein PrPC, primary screen, cell-based, TR-FRET; inhibition, % at 13.8 µM; TR-FRET read-out; 370,000 tested, 0.43% active; Major prion protein (Homo sapiens), P04156; in the data active means inhibition above about 24%
GDH-TPI counter-1 = GDH-TPI coupling enzyme inhibitors, primary screen, artefact control for M. tuberculosis FBA inhibitor project, biochemical, absorbance, full deck. inhibition, % at 4.8 µM. GDH-TPI coupled enzyme counterscreen, NADH absorbance. AID 588335, 2011. 360,000 tested, 1.2% active; in the data active means inhibition above about 30%
BJeLR viability = MLPCN primary cell-based screen for lethality selective to Ras in HRASV12 cells; BJeLR (HRASV12) viability, CellTiter-Glo ATP luminescence, 48 h; 300,000 tested, 0.17% active; AID 1554, 2009; inhibition, % (no concentration beside the values); in the data active means inhibition above about 50%
FBA Mtb inh = Mtb FBA enzyme inhibitors, primary screen, biochemical, fluorescence, strain H37Rv; 360,000 tested, 2.3% active; Fructose-bisphosphate aldolase (Mycobacterium tuberculosis (strain ATCC 25618 / H37Rv)), …; inhibition, % at 1 µM; AID 588726, 2011; purified M. tuberculosis FBA, fluorescence read-out
Target sequence (P9WQA3 whole entry, looked up): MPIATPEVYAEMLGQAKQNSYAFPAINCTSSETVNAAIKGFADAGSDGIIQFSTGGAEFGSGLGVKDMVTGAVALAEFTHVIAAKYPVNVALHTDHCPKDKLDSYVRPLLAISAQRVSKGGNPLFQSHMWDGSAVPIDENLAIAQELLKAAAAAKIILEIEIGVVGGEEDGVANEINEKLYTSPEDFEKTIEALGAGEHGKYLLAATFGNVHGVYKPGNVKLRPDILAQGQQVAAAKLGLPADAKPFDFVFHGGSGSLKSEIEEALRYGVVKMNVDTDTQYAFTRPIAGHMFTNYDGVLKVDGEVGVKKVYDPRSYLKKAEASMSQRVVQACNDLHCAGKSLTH
Mtb FBA inh conf = M. tuberculosis aldolase blockers, biochemical, fluorescence, strain H37Rv, confirmation | shares compounds with FBA Mtb inh | purified M. tuberculosis FBA, fluorescence read-out | inhibition, % at 1 µM | 5,600 tested, 78% active | AID 651616, 2012
GDH-TPI counter-2 = GDH-TPI coupling enzyme inhibitors, artefact control for M. tuberculosis FBA inhibitor project, biochemical, fluorescence, high throughput; shares compounds with FBA Mtb inh; GDH-TPI coupled enzyme counterscreen; 5,600 tested, 81% active; inhibition, % at 1 µM; in the data active means inhibition above about 10%
Large screens that a line does not name were inactive (follow-up assays come after a bar, where shown). Unless noted, no stated cut-off is given here; in the data, active means inhibition above about 27%; inactive means the rest.

Cc1cccnc1NC(=S)NC(=O)/C=C/c1ccco1	none
c1ccc(CN2CCC3(CC2)Nc2ccccc2S3)cc1	none
COC(=O)C[C@H]1CC[C@H]2[C@H](COc3ccc(NC(=O)Nc4ccccc4F)cc3C(=O)N2C)O1	none (no result: PrP 5UTR inh, PfHsp40 yeast, GDH-TPI counter-1, BJeLR viability, FBA Mtb inh)
CCN(c1ccccc1C(=O)O)S(=O)(=O)c1cccc2nsnc12	none
O=C(Nc1ccc2c(c1)CCCN2C(=O)c1cccs1)c1c(F)cccc1Cl	FBA Mtb inh 98.8 | Mtb FBA inh conf active | GDH-TPI counter-2 199.5
c1ccc(CNc2nc(Oc3ccncc3)c3sccc3n2)cc1	FBA Mtb inh 39 (no result: PrP 5UTR inh, PfHsp40 yeast, BJeLR viability) | Mtb FBA inh conf active | GDH-TPI counter-2 active
COCCNc1nc(Oc2ccccc2)c2sccc2n1	none (no result: PrP 5UTR inh, PfHsp40 yeast, BJeLR viability)
COc1ccc(C=Nn2c(-c3n[nH]c4c3CCC4)n[nH]c2=S)cc1OCc1ccccc1	none (no result: PrP 5UTR inh, PfHsp40 yeast, GDH-TPI counter-1, BJeLR viability, FBA Mtb inh)
Cc1cccc2c1-c1sc(C(=O)Nc3nccs3)cc1CO2	FBA Mtb inh 42 | Mtb FBA inh conf inactive | GDH-TPI counter-2 inactive
Cc1ccc(-c2csc3nc4cc(C(N)=O)ccc4c(=O)n23)cc1	FBA Mtb inh 28.9 | Mtb FBA inh conf inactive | GDH-TPI counter-2 inactive
COCCN1CCN(C(=O)c2ccc3c(c2)S(=O)(=O)c2ccccc2C3=O)CC1	none (no result: PrP 5UTR inh, PfHsp40 yeast, GDH-TPI counter-1, FBA Mtb inh)
CC(C)[C@H](NC(=O)N1CC(=O)Nc2ccccc21)C(=O)N[C@@H](C(=O)O)c1ccccc1	none
O=C(c1ccc(OC2CCN(CCc3ccccc3)CC2)cc1)N1CCC(CO)CC1	none
COc1ccc(CNc2oc(-c3ccccc3)nc2C#N)cc1	FBA Mtb inh 92 | Mtb FBA inh conf 95 | GDH-TPI counter-2 73
Nc1c(C(=O)Nc2ccccc2F)sc2nc(-c3ccco3)ccc12	GDH-TPI counter-1 32.1, FBA Mtb inh 39.6 (no result: PrP 5UTR inh) | Mtb FBA inh conf 50.2 | GDH-TPI counter-2 42.7
COc1ccc2cc3cc(C(=O)NC4CC4)sc3nc2c1	FBA Mtb inh 102 | Mtb FBA inh conf 130 | GDH-TPI counter-2 117
O=C(COc1ccc(F)cc1)Nc1nnc(-c2ccncc2)s1	FBA Mtb inh 46.9 | Mtb FBA inh conf 90.0 | GDH-TPI counter-2 66.0
C[C@@]12C(=O)N(CCO)CC(=O)N1[C@H](/C=C/c1ccccc1)[C@@H]1C(=O)N(c3ccccc3)C(=O)[C@@H]12	none
CCOC(=O)[C@]12Cc3cc(Cl)ccc3[C@H]1N(Cc1ccccc1)C(=O)c1cc(OC)ccc12	none (no result: PrP 5UTR inh, PfHsp40 yeast, GDH-TPI counter-1, BJeLR viability, FBA Mtb inh)
COc1ccc(-c2nnn3c2Cn2c4ccccc4c(=O)n2[C@@H](C)C3)cc1	none (no result: PrP 5UTR inh, PfHsp40 yeast, GDH-TPI counter-1, BJeLR viability, FBA Mtb inh)
CCCc1cc(=O)oc2cc(C)cc(OC(C)C(=O)NCc3ccncc3)c12 (stereo not given)	FBA Mtb inh 58 | Mtb FBA inh conf active | GDH-TPI counter-2 active
CN1C(=O)c2cc(NC(=O)c3ccc(F)cc3)ccc2OC[C@H]2O[C@H](CC(=O)NC3CCC3)CC[C@H]21	none (no result: PrP 5UTR inh, PfHsp40 yeast, GDH-TPI counter-1, BJeLR viability, FBA Mtb inh)
O=[N+]([O-])c1ccc2c(c1)CCCO[C@]21O[C@H](CCO)C[C@H](O)[C@H]1O	none (no result: PrP 5UTR inh, PfHsp40 yeast, GDH-TPI counter-1, BJeLR viability, FBA Mtb inh)
N=c1oc2cc(O)ccc2cc1C(=O)Nc1ccc(Cl)cc1	FBA Mtb inh 102.8 | Mtb FBA inh conf active | GDH-TPI counter-2 active
COc1cc(-c2nc(-c3ccccc3)c(-c3cccs3)[nH]2)cc(OC)c1O	none
COC(=O)c1cc(COc2ccc3c(c2)oc(=O)c2ccccc23)c(C)o1	FBA Mtb inh 32.4 | Mtb FBA inh conf 106.7 | GDH-TPI counter-2 80.5
CC1(C)Oc2cc3oc(=O)ccc3c3c2C2C1CCC(C)(O3)C2O (stereo not given)	FBA Mtb inh 29.0 (no result: PrP 5UTR inh, PfHsp40 yeast, BJeLR viability) | Mtb FBA inh conf 153.9 | GDH-TPI counter-2 121.4
CCOCc1cc(C)[nH]c(=O)c1C#N	FBA Mtb inh 67.9 | Mtb FBA inh conf 174.7 | GDH-TPI counter-2 147.8
COc1cc2c(Cc3ccccc3)cncc2cc1O	none (no result: BJeLR viability)
CCOC(=O)c1ccc(-c2ccc3c(=O)c4ccccc4n(C)c3c2)cc1F	FBA Mtb inh 57 | Mtb FBA inh conf 133 | GDH-TPI counter-2 117
CCCCC#CC(CC)NCc1ccc(OC)cc1OC (stereo not given)	none (no result: PrP 5UTR inh, PfHsp40 yeast, GDH-TPI counter-1, BJeLR viability, FBA Mtb inh)
N#Cc1nc(-c2ccccc2)oc1NCc1ccco1	FBA Mtb inh 101 | Mtb FBA inh conf 59 | GDH-TPI counter-2 50
CC(C)CC(O)(CC(C)C)c1cn(C(=O)N(c2ccccc2)c2ccccc2)nn1	none (no result: PrP 5UTR inh, PfHsp40 yeast, GDH-TPI counter-1, BJeLR viability, FBA Mtb inh)
COCCNc1cc(C)nc2c(-c3ccccc3OC)c(C)nn12	none
O=c1[nH]c2cc3c(cc2cc1CN(Cc1nnnn1CC1CCCO1)C1CCCCC1)OCO3 (stereo not given)	FBA Mtb inh 56.8 | Mtb FBA inh conf active | GDH-TPI counter-2 active
O=C(c1cccn2c(=O)c3cc(Cl)ccc3nc12)N1CCC2(CC1)OCCO2	FBA Mtb inh 34.2 | Mtb FBA inh conf 46.1 | GDH-TPI counter-2 39.5
COc1ccc(-c2cc3cc(OC)c(OC)cc3cn2)cc1	FBA Mtb inh 89 (no result: BJeLR viability) | Mtb FBA inh conf 45 | GDH-TPI counter-2 33
CC(C)CCNC(=O)COc1ccc2c(c1)C(=O)CC(C)(C)O2	FBA Mtb inh 49.9 | Mtb FBA inh conf active | GDH-TPI counter-2 active
CC(=O)C1=C(C)N(Cc2ccc(Cl)cc2)C(=S)NC1c1ccccc1 (stereo not given)	none (no result: PrP 5UTR inh, PfHsp40 yeast, GDH-TPI counter-1, BJeLR viability, FBA Mtb inh)
COc1cc2cc(C(=O)N(C)C3CCS(=O)(=O)C3)[nH]c2cc1OC (stereo not given)	FBA Mtb inh 31 | Mtb FBA inh conf inactive | GDH-TPI counter-2 inactive
CCOc1cc(-c2nc3c(C)cccn3c2NCC2CCCO2)ccc1O (stereo not given)	FBA Mtb inh 84 | Mtb FBA inh conf 131 | GDH-TPI counter-2 108
CC(C)COc1nc2ccccc2nc1N1CCN(C)CC1	none
COc1ccc(-c2cc3ccccc3oc2=O)cc1	FBA Mtb inh 60 | Mtb FBA inh conf active | GDH-TPI counter-2 active
CCc1cc2c(=O)c(-c3nc4ccccc4[nH]3)coc2c(CN2CCCCC2C)c1O (stereo not given)	none
CC1(C)Cc2c(sc3nc[nH]c(=O)c23)CO1	none
Clc1ccc(-c2nnc(N3CCOCC3)o2)cc1	FBA Mtb inh 40 | Mtb FBA inh conf 92 | GDH-TPI counter-2 56
